Test results published in the supplement of paper PMC13380429.

Tested on: Vero E6 infected with SARS-CoV-2
Experiment: inhibition of SARS-CoV-2 cytopathic effect; higher = more antiviral protection, active = above 15
Details: 48 h

Measured: inhibition of SARS-CoV-2 cytopathic effect

Cn1ccc2cc(NC(=O)Nc3cccnc3)ccc21
inactive: 1 nM -1.98% | 8.33 nM -2.46% | 100 nM 0.51% | 833.33 nM -1.88% | 10000 nM 1.94%

N=C(N)NCCC[C@H](NC(=O)[C@@H]1CCCN1C(=O)[C@@H]1CSSC[C@H](N)C(=O)N[C@@H](Cc2ccc(O)cc2)C(=O)N[C@@H](Cc2ccccc2)C(=O)N[C@@H](CCC(N)=O)C(=O)N[C@@H](CC(N)=O)C(=O)N1)C(=O)NCC(N)=O [vasopressin]
inactive: 1 nM 3.02% | 8.33 nM -0.42% | 100 nM 1.64% | 833.33 nM 0.05% | 10000 nM -0.05%

CCOC(=O)[C@@H](C)Oc1cccc2c(=O)n(CC(=O)Nc3ccc4c(c3)OCCO4)ccc12
inactive: 1 nM -1.29% | 8.33 nM 1.77% | 100 nM 0.7% | 833.33 nM -5.6% | 10000 nM -5.98%

O=C1c2ccccc2C(=O)C1c1ccccc1 [phenindione]
inactive: 1 nM -1.88% | 8.33 nM -1.11% | 100 nM -1.06% | 833.33 nM -1.97% | 10000 nM -3.42%

CC(C)n1nc(-c2ccc3oc(N)nc3c2)c2c(N)ncnc21
inactive: 1 nM 1.94% | 8.33 nM 2.32% | 100 nM 1.66% | 833.33 nM -3.23% | 10000 nM -4.59%

COc1ccccc1N1CCN(CCCCNC(=O)c2ccc(-c3ccc(C(C)=O)cc3)cc2)CC1
inactive: 1 nM -1.49% | 8.33 nM -3.1% | 100 nM -4.98% | 833.33 nM -6.69% | 10000 nM -6.57%

CN(C)CC[C@@H](c1ccc(Cl)cc1)c1ccccn1 [chlorphenamine]
inactive: 1 nM 0.315% | 8.33 nM 1.98% | 100 nM -0.53% | 833.33 nM 0.17% | 10000 nM -5.02%

c1ccc2c(c1)CCCC2C1=NCCN1 (stereo not given) [tetrahydrozoline]
inactive: 1 nM 0.31% | 8.33 nM -1.09% | 100 nM 2.06% | 833.33 nM 1.39% | 10000 nM 0.27%

CCOc1cccc(NC(=O)c2ccc(N3CCCC3)c(C(F)(F)F)c2)c1
inactive: 1 nM 0.59% | 8.33 nM -0.15% | 100 nM -0.42% | 833.33 nM -1.65% | 10000 nM -2.63%

CC(c1cc2ccccc2s1)N(O)C(N)=O (stereo not given) [zileuton]
inactive: 1 nM -2.05% | 8.33 nM -0.81% | 100 nM 1.43% | 833.33 nM -1.9% | 10000 nM -1.8%

NC1(c2ccc(-c3nc4ccn5c(=O)[nH]nc5c4cc3-c3ccccc3)cc2)CCC1
active: 10000 nM 24.5%
inactive: 1 nM -1.08% | 8.33 nM 0.48% | 100 nM 2.84% | 833.33 nM 1.79%

O=C(O)c1ccc2c(c1)nc(Nc1cccc(Cl)c1)c1ccncc12
inactive: 1 nM -2.63% | 8.33 nM 0.18% | 100 nM -2.24% | 833.33 nM 0.52% | 10000 nM -1.33%

Clc1ccc(N/N=C(\c2ccccc2)c2ccccn2)nc1
inactive: 1 nM -0.45% | 8.33 nM -0.79% | 100 nM -1.98% | 833.33 nM 9.6%
active: 10000 nM 16.5%

COc1cc(C(=O)NC2CCCNC2)cc(OC)c1OC (stereo not given) [troxipide]
inactive: 1 nM 0.11% | 8.33 nM -0.47% | 100 nM 1.46% | 833.33 nM -0.19% | 10000 nM 2.03%

CCC(C)CCCC(=O)N[C@@H](CCN)C(=O)N[C@H](C(=O)N[C@@H](CCN)C(=O)N[C@H]1CCNC(=O)[C@H]([C@@H](C)O)NC(=O)[C@H](CCN)NC(=O)[C@H](CCN)NC(=O)[C@H](CC(C)C)NC(=O)[C@@H](CC(C)C)NC(=O)[C@H](CCN)NC1=O)[C@@H](C)O (stereo not given in full) [colistin]
inactive: 1 nM 0.955% | 8.33 nM -0.06% | 100 nM 3.56% | 833.33 nM 0.76% | 10000 nM -2.41%

CCCCCCCCCCCCCC(=O)[O-].CCCCCCCCCCCCCC(=O)[O-].N[C@@H]1CCCC[C@H]1N.[Pt+2] [miriplatin]
inactive: 1 nM -0.38% | 8.33 nM -0.15% | 100 nM 0.5% | 833.33 nM -1% | 10000 nM -1.94%

CC[C@H](C)C(=O)O[C@H]1C[C@H](O)C=C2C=C[C@H](C)[C@H](CC[C@@H](O)C[C@@H](O)CC(=O)O)[C@H]21
inactive: 1 nM 0.27% | 8.33 nM 3.73% | 100 nM 2.53% | 833.33 nM 6.3% | 10000 nM 1.69%

CCC[C@@H](NC(=O)N1C(=O)C(CC)(CC)[C@@H]1Oc1ccc(C(=O)N2CCN(C)CC2)cc1)c1ccc2c(c1)OCO2
inactive: 1 nM 1.03% | 8.33 nM 1.44% | 100 nM -0.09% | 833.33 nM 1.96% | 10000 nM -6.67%

O=c1sn(-c2cccc3ccccc23)c(=O)n1Cc1ccccc1 [tideglusib]
inactive: 1 nM -1.59% | 8.33 nM -1.6% | 100 nM -1.32% | 833.33 nM 0.87% | 10000 nM -0.03%

CN1[C@@H]2CC[C@H]1C[C@@H](OC(c1ccc(F)cc1)c1ccc(F)cc1)C2 [3-alpha-bis-(4-fluorophenyl)-methoxytropane]
inactive: 1 nM 0.13% | 8.33 nM 1.33% | 100 nM -2.46% | 833.33 nM -1.34% | 10000 nM -5.09%

COc1ccc(CCN2CCN(CCCc3ccccc3)CC2)cc1OC [cutamesine]
inactive: 1 nM 1.71% | 8.33 nM 0.69% | 100 nM 3.33% | 833.33 nM 2.23% | 10000 nM -5.76%

CN1C[C@@H]2C[C@H]1CN2c1cc2c(cc1F)c(=O)c(C(=O)O)cn2C1CC1 [danofloxacin]
inactive: 1 nM 0.88% | 8.33 nM -1.78% | 100 nM 0.43% | 833.33 nM 2.27% | 10000 nM 6.15%

CCC[C@@H]1C[C@@H](C(=O)N[C@@H]([C@H]2O[C@H](SC)[C@H](O)[C@@H](O)[C@H]2O)[C@@H](C)O)N(C)C1 [lincomycin]
inactive: 1 nM 1.22% | 8.33 nM 2.66% | 100 nM -0.29% | 833.33 nM -1.24% | 10000 nM -1.36%

CCc1cccc(CC)c1NC(=O)CN(CC(=O)O)CC(=O)O [etifenin]
inactive: 1 nM -0.66% | 8.33 nM 1.39% | 100 nM 0.25% | 833.33 nM 0.46% | 10000 nM 3.26%

CC(C)CC(=O)N[C@H](C(=O)N[C@H](C(=O)N[C@@H](CC(C)C)[C@@H](O)CC(=O)N[C@@H](C)C(=O)N[C@@H](CC(C)C)[C@@H](O)CC(=O)O)C(C)C)C(C)C [pepstatin]
inactive: 1 nM 1.4% | 8.33 nM 0.77% | 100 nM -0.17% | 833.33 nM -1.52% | 10000 nM -4.53%

c1cc(CN2CCCNCCNCCCNCC2)ccc1CN1CCCNCCNCCCNCC1 [plerixafor]
inactive: 1 nM -2.23% | 8.33 nM -1.5% | 100 nM 0.88% | 833.33 nM 0.29% | 10000 nM 1.12%

COc1cc(C[C@@H]2NCCc3cc(O)c(O)cc32)cc(OC)c1OC [trimethoquinol]
inactive: 1 nM 0.9% | 8.33 nM 0.73% | 100 nM 1.88% | 833.33 nM 0.62% | 10000 nM -5.45%

CC1(C)CC[C@]2(NC(=O)C(C)(F)F)CC[C@]3(C)[C@H](C(=O)C=C4[C@@]5(C)C=C(C#N)C(=O)C(C)(C)[C@@H]5CC[C@]43C)[C@@H]2C1 [Omaveloxolone (RTA-408)]
inactive: 1 nM 4.28% | 8.33 nM 6.39% | 100 nM 3.8% | 10000 nM -13.7%
active: 833.33 nM 17.2%

CCCN(CCC)C(=O)C(CCC(=O)OCCCN1CCN(CCOC(=O)Cc2c(C)n(C(=O)c3ccc(Cl)cc3)c3ccc(OC)cc23)CC1)NC(=O)c1ccccc1 (stereo not given) [proglumetacin]
inactive: 1 nM -3.43% | 8.33 nM -2.43% | 100 nM -2.86% | 833.33 nM -4.91% | 10000 nM -12.6%

C[C@@H](N)[C@@H](O)c1ccccc1 [1S,2R-phenylpropanolamine]
inactive: 1 nM -1.52% | 8.33 nM -0.06% | 100 nM -0.95% | 833.33 nM -0.75% | 10000 nM 0.8%

Cc1cc(OCc2nnc(SC3CCCC3)n2-c2cccnc2)ccc1-c1ccc(S(C)(=O)=O)cc1
inactive: 1 nM -0.48% | 8.33 nM 0.31% | 100 nM 1.82% | 833.33 nM 5.04% | 10000 nM -19.7%

O=C(/C=C/C=C/c1ccc2c(c1)OCO2)N1CCCCC1 [piperine]
inactive: 1 nM -1.58% | 8.33 nM -1.88% | 100 nM -3.68% | 833.33 nM -2.45% | 10000 nM 5.15%

NC(=O)c1ccc(N(C(N)=O)c2c(F)cccc2F)nc1-c1ccc(F)cc1F
inactive: 1 nM -0.41% | 8.33 nM -1.25% | 100 nM -4.38% | 833.33 nM -0.33% | 10000 nM -1.52%

Oc1nc(O)c2nc(O)[nH]c2n1 [uric-acid]
inactive: 1 nM -0.34% | 8.33 nM 0.2% | 100 nM -1.96% | 833.33 nM -1.44% | 10000 nM -0.42%

C[C@]12CCC(=O)C(O)=C1CC[C@@H]1[C@@H]2CC[C@]2(C)C(=O)CC[C@@H]12 [formestane]
inactive: 1 nM -6.07% | 8.33 nM -1.52% | 100 nM 4.22% | 833.33 nM 6.78% | 10000 nM -1.65%

C[C@@H]1C[C@H]2[C@@H]3C[C@H](F)C4=CC(=O)C=C[C@]4(C)[C@@]3(F)[C@@H](O)C[C@]2(C)[C@@]1(O)C(=O)CO [flumethasone]
inactive: 1 nM 0.24% | 8.33 nM -0.72% | 100 nM 1.45% | 833.33 nM 0.62% | 10000 nM 0.56%
